Reference: PubChem BioAssay (EPA / NIEHS)
Inconclusive results are not listed. Calls of active or inactive are those of the source. The calls were made as follows, unless noted: active = hit-call score of the fitted dose curve at least 0.9, where 1 is the maximum; inconclusive = response in the unintended direction; inactive = score below 0.9.

Legend:
[1] = read-out: Cytochrome P450 2C9 (Homo sapiens) (UniProt P11712); experiment: CLD_CYP2C9_48hr: CellzDirect (CLD) Gene Expression Assay for xenobiotic metabolism (CYP2C9) at 48 hours (AID 2283701; active = hit-call score of the fitted dose curve at least 0.9, where 1 is the maximum; inactive = score below 0.9)
Procedure, shortened: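 Primary human hepatocytes (two donor preparations) dosed daily for two days with test chemicals, 0.2% DMSO vehicle; harvested at 48 h. mRNA induction quantified by qNPA chemiluminescence, fitted for gain of signal against DMSO baseline; cytotoxicity annotated from phase-contrast morphology.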

[2] = read-out: xenobiotic metabolism (CYP1A2), CYP1A2 (gene 1544); experiment: CLD_CYP1A2_48hr: CellzDirect (CLD) Gene Expression Assay for xenobiotic metabolism (CYP1A2) at 48 hours (AID 2283703)
Procedure, shortened: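 Primary human hepatocytes from two donor preparations were dosed daily for two days at multiple concentrations in 0.2% DMSO vehicle. CYP1A2 mRNA was measured at 48 hours by chemiluminescent quantitative nuclease protection assay, with gain of signal fitted versus DMSO and cytotoxicity annotated from morphology.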

[3] = read-out: glucuronosyltransferase (UGT1A1), UGT1A1 (gene 54658); experiment: CLD_UGT1A1_48hr: CellzDirect (CLD) Gene Expression Assay for glucuronosyltransferase (UGT1A1) at 48 hours (AID 2283709);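 also: actives increase expression relative to DMSO so potency refers to induction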
Procedure, shortened: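 Human primary hepatocytes dosed daily for two days (0.2% DMSO vehicle), harvested at 48 h. UGT1A1 mRNA induction measured by quantitative nuclease protection assay with chemiluminescence; gain of signal versus DMSO; cytotoxicity flagged from morphology.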

[4] = Tanguay_ZF_120hpf_ActivityScore_legacy: (Legacy) Oregon State University Tanguay Lab 120 Hour Post-fertilization zebrafish Assay Score for Activity (AID 2283742);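 as to AC50: dechorionated Tropical 5D wild-type zebrafish embryos held singly per well; static exposure from 6 hpf until 120 hpf at 28 °C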
Procedure, shortened: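 Embryos are staged, enzymatically dechorionated at 4 hpf, placed individually at 6 hpf, then held in test chemical (0.64% DMSO) at 28C until 120 hpf. Mortality and malformations are scored by brightfield, with non-mortality endpoints skipped for dead embryos.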

[5] = CLD_ACTIN_48hr: CellzDirect (CLD) Gene Expression Assay for Baseline Control (Actin) at 48 hours (AID 2283702)
Procedure, shortened: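 Primary human hepatocytes (two donor preparations) dosed daily for two days with ToxCast chemicals at multiple concentrations versus 0.2% DMSO vehicle; harvested at 48 h. Actin mRNA measured as a background control by quantitative nuclease protection assay with chemiluminescence.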

[6] = read-out: alkyl and aryl transferase (GSTA2), GSTA2 (gene 2939); experiment: CLD_GSTA2_48hr: CellzDirect (CLD) Gene Expression Assay for alkyl and aryl transferase (GSTA2) at 48 hours (AID 2283708);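 also: active means mRNA induction above DMSO vehicle baseline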
Procedure, shortened: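 Primary human hepatocytes dosed daily for two days (0.2% DMSO vehicle), harvested at 48 h. GSTA2 mRNA induction measured by quantitative nuclease protection assay with chemiluminescent imaging, fitted for gain of signal relative to DMSO.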

[7] = CEETOX_H295R_MTT_cell_viability: Viability Assessment in the CeeTox HT-H295R MTT Assay (AID 2283718; active = hit-call score of the fitted dose curve at least 0.9, where 1 is the maximum; inactive = score below 0.9;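 as to AC50: curve fitted both ways so AC50 may mark viability loss or gain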)
Procedure, shortened: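 MTT reduction (0.5 mg/ml, 4 h at 37 C; absorbance at 570 and 650 nm) gave viability as background-corrected percent change versus controls. H295R cells had 48 h forskolin (10 uM) prestimulation, then 48 h chemical exposure at 0.1% DMSO.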

[8] = STM_H9_OrnithineISnorm_perc: Stemina devTOX quickPredict H9 human embryonic stem cell (hESC)-based Assay for Ornithine (ORN) Metabolite Biomarker, Normalized (AID 2283712; active = hit-call score of the fitted dose curve at least 0.9, where 1 is the maximum; inactive = score below 0.9;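 also: ornithine released into spent medium during last day measured by mass spectrometry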)
Procedure, shortened: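 Undifferentiated H9 hESCs exposed 72 h with daily media and compound renewal; final 24-h conditioned medium analysed by UPLC-HRMS. Ornithine peak area normalised to spiked C13 standard and to median 0.1% DMSO control; viability by CellTiter-Fluor.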

[9] = STM_H9_CystineISnorm_perc: Stemina devTOX quickPredict H9 human embryonic stem cell (hESC)-based Assay for Cystine (CYSS) Metabolite Biomarker, Normalized (AID 2283713; active = hit-call score of the fitted dose curve at least 0.9, where 1 is the maximum; inactive = score below 0.9)
Procedure, shortened: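 Undifferentiated H9 hESCs exposed 72 h, compound and media replaced every 24 h; final 24-h media analysed by UPLC-HRMS. Cystine normalized to C13 spike-in standard and median 0.1% DMSO control.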

[10] = STM_H9_OrnCyssISnorm_ratio: Stemina devTOX quickPredict H9 human embryonic stem cell (hESC)-based Assay for Ornithine (ORN):Cystine (CYSS) Ratio (AID 2283714)
Procedure, shortened: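 Steps: H9 hESCs in pluripotent state dosed 72h, medium plus compound renewed every 24h; conditioned medium from the final 24h deproteinized in 40% acetonitrile; ORN and CYSS quantified by UPLC-HRMS with C13 spike-ins; ratio relative to vehicle.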

[11] = read-out: HMG-CoA synthase (HMGCS2), HMGCS2 (gene 3158); experiment: CLD_HMGCS2_48hr: CellzDirect (CLD) Gene Expression Assay for HMG-CoA synthase (HMGCS2) at 48 hours (AID 2283711)
Procedure, shortened: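 Primary human hepatocytes from two donors dosed daily for two days, 0.2% DMSO vehicle. HMGCS2 mRNA measured 48 h after dosing by quantitative nuclease protection assay with chemiluminescent read-out; induction fitted relative to DMSO, cytotoxicity flagged by microscopy.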

[12] = read-out: xenobiotic metabolism (CYP1A1), CYP1A1 (gene 1543); experiment: CLD_CYP1A1_48hr: CellzDirect (CLD) Gene Expression Assay for xenobiotic metabolism (CYP1A1) at 48 hours (AID 2283705)
Procedure, shortened: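 Primary human hepatocytes from two donors dosed daily for two days at multiple concentrations, 0.2% DMSO vehicle; CYP1A1 mRNA induction at 48 h by qNPA chemiluminescence. Cytotoxicity noted by phase-contrast morphology.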

[13] = read-out: sulfotransferase (SULT2A), SULT2A1 (gene 6822); experiment: CLD_SULT2A_48hr: CellzDirect (CLD) Gene Expression Assay for sulfotransferase (SULT2A) at 48 hours (AID 2283710);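 also: hits raise SULT2A1 transcript above the 0.2% DMSO vehicle baseline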
Procedure, shortened: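 Primary human hepatocytes (two donor preparations) dosed daily for two days with chemicals at multiple concentrations, vehicle 0.2% DMSO; SULT2A1 mRNA induction at 48 h by quantitative nuclease protection assay, chemiluminescent read-out, fitted for gain of signal versus DMSO.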

[14] = read-out: Broad substrate specificity ATP-binding cassette transporter ABCG2 (Homo sapiens) (UniProt Q9UNQ0); experiment: CLD_ABCG2_48hr: CellzDirect (CLD) Gene Expression Assay for ABC Transporter (ABCG2) at 48 hours (AID 2283704)
Procedure, shortened: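 Primary human hepatocytes from two donors, dosed daily for 2 days, 0.2% DMSO vehicle, several concentrations. ABCG2 mRNA at 48 h by qNPA chemiluminescence, gain fitted versus DMSO; cytotoxicity flagged by morphology.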

[15] = test system: Thyroperoxidase (TPO), gene 445522; experiment: CCTE_Simmons_GUA_TPO: CCTE's Guaiacol Assay for Thyroperoxidase (TPO) Inhibition, Simmons Lab (AID 2283750)
Procedure, shortened: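 Porcine thyroid microsomes (25 ug) in 200mM potassium phosphate, preincubated 30 s at 37C with compound (8 concentrations, 5 nM–87.5 uM) and 35mM guaiacol; 1mM H2O2 starts reaction. Absorbance change at 450nm over first 80 s; loss of signal versus DMSO, three replicates.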

Measured: AC50

Sequence of Broad substrate specificity ATP-binding cassette transporter ABCG2 (Homo sapiens) (Q9UNQ0 whole entry, looked up): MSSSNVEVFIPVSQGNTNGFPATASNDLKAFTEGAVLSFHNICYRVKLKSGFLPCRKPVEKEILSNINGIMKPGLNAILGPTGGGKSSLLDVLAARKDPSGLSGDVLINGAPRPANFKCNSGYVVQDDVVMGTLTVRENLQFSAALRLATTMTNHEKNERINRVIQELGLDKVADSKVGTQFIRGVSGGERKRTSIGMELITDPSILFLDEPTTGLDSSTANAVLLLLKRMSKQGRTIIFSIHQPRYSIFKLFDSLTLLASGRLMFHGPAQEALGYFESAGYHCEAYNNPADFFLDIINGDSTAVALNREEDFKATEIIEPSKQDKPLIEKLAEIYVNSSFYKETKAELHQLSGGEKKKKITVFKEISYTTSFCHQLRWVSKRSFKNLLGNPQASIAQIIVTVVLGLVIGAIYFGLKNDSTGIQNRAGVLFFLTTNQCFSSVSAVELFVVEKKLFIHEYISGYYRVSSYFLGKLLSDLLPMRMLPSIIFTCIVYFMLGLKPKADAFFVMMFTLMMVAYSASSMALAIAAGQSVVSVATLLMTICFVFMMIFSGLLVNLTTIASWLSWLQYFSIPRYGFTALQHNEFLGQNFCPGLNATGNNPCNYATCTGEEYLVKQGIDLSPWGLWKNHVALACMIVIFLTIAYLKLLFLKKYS

OC(c1ccc(Cl)cc1)(c1ccc(Cl)cc1)C(Cl)(Cl)Cl
inactive: [1] | [2] | [3] | [4]

N#Cc1c(Cl)cccc1Cl
inactive: [1] | [5] | [6] | [3] | [7] | [4]

N#CN=C1SCCN1Cc1ccc(Cl)nc1
inactive: [1] | [2] | [3] | [8] | [9] | [10] | [7] | [4]

CCN(CC)C(=O)C(C)Oc1cccc2ccccc12 (centres undefined)
inactive: [1] | [7] | [4]
active: [2] 5.76 µM | [3] 3.1 µM | [8] 50 µM | [9] 5.52 µM | [10] 6.66 µM

Nc1c(Cl)c(F)nc(OCC(=O)O)c1Cl
inactive: [1] | [5] | [2] | [3] | [11] | [4]

CS(=O)(=O)c1ccc(C(=O)C2C(=O)CCCC2=O)c([N+](=O)[O-])c1
inactive: [1] | [5] | [2] | [3] | [11] | [8] | [9] | [10] | [4]

Cc1nc(N(C)C)nc(OC(=O)N(C)C)c1C
inactive: [1] | [5] | [12] | [3] | [7] | [4]
active: [2] 3.27 µM

Cc1c(COC(=O)[C@@H]2[C@H](/C=C(\Cl)C(F)(F)F)C2(C)C)cccc1-c1ccccc1
inactive: [1] | [2] | [3] | [11] | [7] | [4]

CCOP(=O)(OCC)Oc1nc(Cl)c(Cl)cc1Cl
inactive: [1] | [6] | [3] | [11]
active: [2] 4.58 µM | [4] 1.15 µM

CC1(C)C(C=C(Cl)Cl)C1C(=O)OC(C#N)c1cccc(Oc2ccccc2)c1 (centres undefined)
inactive: [1] | [12] | [13] | [8] | [9] | [10] | [7]
active: [2] 14.6 µM | [3] 6.03 µM | [4] 1.14 µM

CC1(C)CON(Cc2ccccc2Cl)C1=O
active: [9] 72.5 µM | [10] 68.8 µM
inactive: [1] | [2] | [3] | [13] | [8] | [7] | [4]

COCC(=O)N(c1c(C)cccc1C)C(C)C(=O)OC (centres undefined)
inactive: [1] | [2] | [3] | [11] | [7] | [4]

CC1(C)CCC(=Cc2ccc(Cl)cc2)C1(O)Cn1cncn1 (centres undefined)
active: [2] 1.66 µM | [8] 78.2 µM | [9] 28.9 µM | [10] 35 µM
inactive: [1] | [3] | [13] | [7] | [4]

CSC(=O)c1c(C(F)F)nc(C(F)(F)F)c(C(=O)SC)c1CC(C)C
inactive: [1] | [3] | [13] | [4]
active: [2] 6.64 µM

CCOP(=S)(OCC)Oc1nc(Cl)n(C(C)C)n1
inactive: [1] | [6] | [13] | [8] | [7] | [4]
active: [2] 5.78 µM | [12] 5.35 µM | [3] 1.9 µM | [9] 50.5 µM | [10] 54.9 µM

COc1cc(OC)nc(NC(=O)NS(=O)(=O)c2ncccc2OCC(F)(F)F)n1
inactive: [1] | [5] | [2] | [14] | [12] | [3] | [13] | [11] | [8] | [9] | [4]

CC1(C)C(C(=O)OC(C#N)c2cccc(Oc3ccccc3)c2)C1(C)C (centres undefined)
inactive: [1] | [2] | [12] | [11] | [4]
active: [3] 5.67 µM

Clc1cccc(C(Cl)(Cl)Cl)n1
active: [8] 19.7 µM
inactive: [1] | [5] | [2] | [3] | [9] | [4]

CC(C)N1C(=O)N(c2ccccc2)CSC1=NC(C)(C)C
inactive: [1] | [2] | [3] | [4]
active: [12] 33.6 µM

CC(C)Oc1cccc(NC(=O)c2ccccc2C(F)(F)F)c1
active: [2] 7.17 µM | [7] 71.1 µM | [4] 34.2 µM
inactive: [1] | [3]

CCOc1nc(F)cc2nc(S(=O)(=O)Nc3c(Cl)cccc3Cl)nn12
active: [8] 0.007 µM | [9] 0.0249 µM | [15] 55 µM
inactive: [1] | [2] | [12] | [3] | [13] | [11] | [4]

CCCC(=NOCC)C1=C(O)CC(CC(C)SCC)CC1=O (centres undefined)
inactive: [1] | [5] | [2] | [3] | [13] | [11] | [7] | [4]

COC(=O)NS(=O)(=O)c1ccc(N)cc1
inactive: [1] | [5] | [2] | [3] | [11] | [4]
active: [15] 136 µM
